Sampled rows, rich in hits. Any-hit rate of the full collection: about 2.5%.
CHT block: inhibitors of human choline transporter CHT; High affinity choline transporter 1 (Homo sapiens), Q9GZV3; CHT-expressing cells, membrane potential dye, choline response; active compounds read low; B-score at 10 µM; 310,000 tested, 0.86% active;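 active = B-score over 3 SD under the library average, and starting fluorescence ratio not unusually high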;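 also: choline stimulus applied at its EC90 after an EC20 pre-addition; B-score computed on integrated fluorescence ratio after choline addition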
Target sequence (Q9GZV3 whole entry, looked up): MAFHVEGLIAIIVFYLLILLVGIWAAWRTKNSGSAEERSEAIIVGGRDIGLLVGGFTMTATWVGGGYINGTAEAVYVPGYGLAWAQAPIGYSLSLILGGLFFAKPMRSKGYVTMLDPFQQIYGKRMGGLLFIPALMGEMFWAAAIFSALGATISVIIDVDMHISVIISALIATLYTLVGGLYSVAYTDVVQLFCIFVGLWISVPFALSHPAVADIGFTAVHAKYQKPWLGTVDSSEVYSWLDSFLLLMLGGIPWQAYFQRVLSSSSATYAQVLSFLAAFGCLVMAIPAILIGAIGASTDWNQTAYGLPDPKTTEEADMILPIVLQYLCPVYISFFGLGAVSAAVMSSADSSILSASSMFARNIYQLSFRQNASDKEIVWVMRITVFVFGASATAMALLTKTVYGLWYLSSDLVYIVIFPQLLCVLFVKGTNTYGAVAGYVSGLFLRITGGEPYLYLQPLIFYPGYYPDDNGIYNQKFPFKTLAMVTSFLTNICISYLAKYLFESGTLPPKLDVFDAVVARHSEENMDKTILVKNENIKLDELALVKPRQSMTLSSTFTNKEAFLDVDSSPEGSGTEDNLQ
PKA-R1A activ: activators of PKA-R1A holoenzyme, primary screen, biochemical, fluorescence polarization, Cy5-IP20, bovine R1A, mouse PKAc. cAMP-dependent protein kinase type I-alpha regulatory subunit (Bos taurus) + …. PKA-R1A dissociation; scaled: DMSO 0%, 113 µM cGMP 100%. activation, % at 11.4 µM. 340,000 tested, 0.083% active;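 active = percent activation above the mean of all tested compounds plus 3 SD, cut at about 19% in these data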;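 also: higher means more PKAc released from R1A so a rise in polarization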
ANO1 block: TMEM16A chloride channel inhibitors, primary screen, cell-based, HTS | HEK293 TMEM16A/YFP iodide influx fluorescence, ionomycin | normalized B-score (activity score, 25-100; higher = stronger inhibition) at 10 µM | 310,000 tested, 1.2% active | AID 588511, 2011;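 active = ratio plate-corrected score three or more library SD toward inhibition, starting fluorescence score within five deviations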;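 also: score derived from kinetic fluorescence span divided by baseline fluorescence per well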
TMEM16A act: TMEM16A chloride channel activators or potentiators, primary screen, cell-based, HTS; Anoctamin-1 (Mus musculus), Q8BHY3; HEK293 TMEM16A/YFP-H148Q/I152L, iodide quench fluorescence; active compounds read low; B-score at 10 µM; 340,000 tested, 0.3% active;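 active = fluorescence-ratio B-score plate-corrected deviation score at least 3 library SD below zero, with starting fluorescence score within 5 deviations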;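 also: channel opened by trigger with iodide after compound preincubation; score built on the fluorescence ratio of max minus min over baseline; more negative score means more quench and so TMEM16A activation or potentiation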
PKA-R2B act: activators of PKA-R2B holoenzyme, primary screen, biochemical, fluorescence polarization, Cy5-IP20, human; PKA-R2B holoenzyme dissociation; R2B truncated from residue 108, S112A mutant; 0% DMSO only, 100% 113 µM cGMP; AID 504700, 2011; 340,000 tested, 0.079% active; activation, % at 11.4 µM;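 active = activation above a cutoff set at the mean over all compounds plus 3 SD, cut at about 18% in these data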;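 also: higher means more holoenzyme dissociation and a rise in polarization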
CHT PAM: CHT positive allosteric modulators, primary screen, cell-based, membrane potential dye, choline EC20 | High affinity choline transporter 1 (Homo sapiens), Q9GZV3 | B-score at 10 µM | CHT-expressing cells; active compounds read high; LV-AA mutant CHT in HEK293 cells | 310,000 tested, 0.49% active;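 active = initial fluorescence not abnormally high and integrated response B-score, plate-corrected, over 3 SD above library mean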
CHT block conf: CHT inhibitors, confirmation, cell-based, membrane potential dye, duplicate | AID 493221, 2011 | 2,400 tested, 70% active | CHT-expressing cells, choline membrane potential dye; LV-to-AA substituted CHT, HEK293 cells | CHT activity remaining % of control (active compounds read low), % at 10 µM | shares compounds with CHT block;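 active = choline transporter activity left, mean of duplicates at 10 µM, below buffer-only control mean minus 3 SD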;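 also: depolarization triggered by choline at its EC90 following an EC20 pre-addition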
HEK293 CHT ctr: membrane potential effects in parental HEK293, counter-screen for CHT inhibitor project, cell-based, membrane potential dye; shares compounds with CHT block; choline response; active = decrease or increase beyond buffer ±3SD; membrane potential ratio readout (active if shifted either direction beyond buffer ±3SD; no single direction) at 10 µM; 2,400 tested, 4% active; AID 493222, 2011;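 also: parental cells lack the transporter so any hit is non-specific; ratio is peak minus trough fluorescence over baseline after EC90 choline challenge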
Hits are given with their value; i = inactive; nt = no result shown.

SMILES | CHT block | PKA-R1A activ | ANO1 block | TMEM16A act | PKA-R2B act | CHT PAM | CHT block conf | HEK293 CHT ctr
C=CCNc1ncnc2c1ncn2C1OC(CO)C(O)C1O (centres undefined) | -6 | i | i | i | i | i | 41% | i
O=C(CSc1nc2ccccc2o1)Nc1cc(C(F)(F)F)ccc1N1CCOCC1 | i | i | i | i | i | i | nt | nt
Cc1ccccc1OCC(=O)NNC(=O)c1ccoc1C | nt | i | nt | i | i | nt | nt | nt
O=c1[nH]ncc(N2CCCC2)c1Cl | -10 | i | i | i | i | i | 42% | i
CC(C)NC(=O)Cn1nc(C(F)(F)F)c2c1CCC2 | i | i | i | i | i | i | nt | nt
O=C(NCCCn1ccnc1)c1cnn2c1NC(c1ccccc1)CC2C(F)(F)F (centres undefined) | -14 | i | i | i | i | i | 9.0% | i
O=c1[nH]c(-c2ccccc2)c(-c2ccccc2)o1 | i | i | i | i | i | i | nt | nt
COc1cc2c(cc1OC)-c1cc(NC3CCCCCC3)nc(=O)n1CC2 | -5.1 | i | i | i | i | i | 23% | i
CC(C)n1cnc2c(N(C)c3cccc(Cl)c3)nc(N(CCO)CCO)nc21 | -6.6 | i | i | i | i | i | 52% | i
COc1cc(OC)c2c(-c3ccccc3)cc(=O)oc2c1C(CCN1CCCC1)c1ccc2c(c1)OCO2 (centres undefined) | -6.49 | i | i | i | i | i | 49.5% | i
CCSc1nnc2n1C(C)(C)Cc1ccccc1-2 | -5 | i | i | i | i | i | 41% | i
O=c1[nH]cc(S(=O)(=O)N2CCOCC2)c(=O)[nH]1 | i | i | i | i | i | i | nt | nt
c1coc(Cn2c(-c3ccco3)nc3ccccc32)c1 | -8.04 | i | i | i | i | i | i | -10.7
O=C1CCN(S(=O)(=O)c2ccccc2)CCN1CCOCc1ccc(F)cc1 | i | i | i | i | i | i | nt | nt
COc1ccc(-c2csc(NC(C)=O)n2)cc1OC | i | i | i | i | i | i | nt | nt
CCn1nc(C)cc1-c1nnc(Sc2ncc([N+](=O)[O-])s2)n1C | -6 | i | i | -9.8 | i | i | 45% | i
CC(C)CC(=O)NC(=S)Nc1ccc(N2CCOCC2)cc1 | i | i | i | i | i | i | nt | nt
Cc1noc(C)c1S(=O)(=O)N(C)C[C@H]1Oc2ccc(NS(=O)(=O)c3cn(C)cn3)cc2C(=O)N([C@H](C)CO)C[C@@H]1C | nt | i | nt | nt | i | nt | nt | nt
COC(=O)c1ccc2c(=O)n(CCN3CCOCC3)c(SCC(=O)Nc3ccc(OC)cc3OC)nc2c1 | i | i | i | i | i | i | nt | nt
CC(C)(C)CC(=O)NCCc1csc(-c2ccccc2)n1 | -5.3 | i | i | i | i | i | 55% | i
Cc1c(N=Cc2cc(Br)cc(Br)c2O)cccc1C(=O)O | -5.7 | i | i | i | i | i | 57% | i
Cc1noc(C)c1CSc1nc2ccccc2n1CCc1ccccc1 | -5 | i | i | i | i | i | i | i
NS(=O)(=O)c1ccc(-c2ccc(/C=C3\C(=O)Nc4ccccc43)o2)cc1 | i | nt | i | nt | nt | i | nt | nt
O=c1[nH]c(-c2ccccc2)nnc1-c1ccccc1 | i | i | i | i | i | i | nt | nt
CC1(C)Cc2c(cnn2-c2ccc(F)cc2)C(NC(=O)C2=CC(=O)CC(C)(C)O2)C1 (centres undefined) | nt | i | nt | nt | i | nt | nt | nt
SMILES | CHT block | PKA-R1A activ | ANO1 block | TMEM16A act | PKA-R2B act | CHT PAM | CHT block conf | HEK293 CHT ctr
c1ccc(Cn2c(CNc3nc4ccccc4n3CCN3CCCCC3)nc3ccccc32)cc1 | i | i | i | i | i | i | nt | nt
Cc1ccc[n+](CC(=O)c2ccc(Br)cc2)c1C | -9.7 | i | i | i | i | i | 39% | i
Cc1ccc(CN(C)C(=O)COC(=O)CSc2cc(C)c3ccccc3n2)cc1 | nt | i | nt | i | i | nt | nt | nt
CCOC(=O)C1CCN(C(=O)COc2cc(C)c(Br)cc2C)CC1 | -6.47 | i | i | i | i | i | i | i
O=C(Nc1ccc(F)cc1F)c1ccc2nc(N3CCOCC3)sc2c1 | -11 | i | i | i | i | i | i | i
CN(C)S(=O)(=O)c1ccc(C(=O)OCc2nnc(-c3ccccc3)o2)cc1 | i | i | i | i | i | i | nt | nt
O=C1c2cccnc2C(=O)N1Cc1ccc(S(=O)(=O)N2CCOc3ccc(Cl)cc32)cc1 | -5.1 | i | i | i | i | i | i | i
CC1CCC(NC(=O)c2cccc(S(=O)(=O)NCc3ccccc3)c2)CC1 (centres undefined) | -15 | i | i | i | i | i | 36% | i
Cc1cc(C(=O)CSc2n[nH]c(N)n2)c(C)n1-c1cc(F)ccc1F | -7.11 | i | i | i | i | i | 52.1% | i
COc1ccc(C(=O)C[n+]2cccc(C)c2)cc1 | -8.5 | i | i | i | i | i | 6.4% | i
COc1ccc(N(C)S(=O)(=O)c2cccc(C(=O)NC3CCCCC3C)c2)cc1 (centres undefined) | -5.5 | i | i | i | i | i | 59% | i
CCCN(C(=O)c1cn(CC)c2nc(C)ccc2c1=O)c1c(N)n(Cc2ccccc2)c(=O)[nH]c1=O | -5.3 | i | i | i | i | i | 33% | i
COc1ccc(CNC(=S)NC2CCCC2)cc1 | -15 | i | i | i | i | i | i | i
O=C1CCC([N+](=O)[O-])C(c2ccc3c(c2)OCO3)N1 (centres undefined) | -12 | i | i | i | i | i | i | i
Cc1ccc(S(=O)(=O)N/N=C/c2cc(Br)c(C)o2)cc1 | i | i | i | i | i | i | nt | nt
C#CCOCCOCCOCCNc1nc(N2CCN(C(=O)C([C@@H](C)O)n3cc([C@@H](N)CCCCN)nn3)CC2)nc(N2CCN(C(=O)[C@H](CCCCN)n3cc([C@@H](N)CC(N)=O)nn3)CC2)n1 (some centres undefined) | nt | i | nt | i | i | nt | nt | nt
C/C=C\C=C\C(=O)Nc1cccc(C2=NOC3(C2)C[C@@H](C(N)=O)N(C(=O)C(c2ccccc2)c2ccccc2)C3)c1 (some centres undefined) | i | i | i | i | i | i | nt | nt
COc1cccc(NC(=O)c2cc3ccccc3o/c2=N\O)c1 | -6.3 | i | i | i | i | i | i | i
CN1CCN(c2ccc(NC(=O)c3ccc(Cl)cc3Cl)cc2)CC1 | -6.4 | i | i | i | i | i | 41% | i
